Screening results (PubChem BioAssay)
Rows were chosen to be rich in hits. Some 2.5% of all compounds tested hit in one or more screens of this group.
rCAG binder-1 – molecules binding r(CAG) RNA repeats; 370,000 compounds, 1.3% hits; inhibition, % at 3 µM; r(CAG) RNA repeat, TO-PRO-1 dye displacement fluorescence;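 active means inhibition above the plate cutoff, the mean of all test compounds on that plate plus 3 SD, cut at about 35% in these data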;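 further: 0% = DMSO alone and 100% = 100 µM mitoxantrone as full dye displacement; higher means more dye released from RNA so lower well fluorescence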
ABCB6 inh MLPCN – blocks the human ABCB6 transporter | Q9NP58 | K562-ABCB6 porphyrin accumulation, flow cytometry, 1 h; stronger effect = lower value | fluorescence ratio to DMSO, % at 10 µM | 360,000 compounds, 0.19% hits | AID 602162;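 active means fluorescence ratio to DMSO below 75%, the collection mean minus 3 SD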;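 further: signal is porphyrin accumulated inside mitochondria; 100% equals median channel fluorescence of DMSO control wells; lower ratio means ABCB6 inhibition with less porphyrin fluorescence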
Target sequence (Q9NP58 whole entry, looked up): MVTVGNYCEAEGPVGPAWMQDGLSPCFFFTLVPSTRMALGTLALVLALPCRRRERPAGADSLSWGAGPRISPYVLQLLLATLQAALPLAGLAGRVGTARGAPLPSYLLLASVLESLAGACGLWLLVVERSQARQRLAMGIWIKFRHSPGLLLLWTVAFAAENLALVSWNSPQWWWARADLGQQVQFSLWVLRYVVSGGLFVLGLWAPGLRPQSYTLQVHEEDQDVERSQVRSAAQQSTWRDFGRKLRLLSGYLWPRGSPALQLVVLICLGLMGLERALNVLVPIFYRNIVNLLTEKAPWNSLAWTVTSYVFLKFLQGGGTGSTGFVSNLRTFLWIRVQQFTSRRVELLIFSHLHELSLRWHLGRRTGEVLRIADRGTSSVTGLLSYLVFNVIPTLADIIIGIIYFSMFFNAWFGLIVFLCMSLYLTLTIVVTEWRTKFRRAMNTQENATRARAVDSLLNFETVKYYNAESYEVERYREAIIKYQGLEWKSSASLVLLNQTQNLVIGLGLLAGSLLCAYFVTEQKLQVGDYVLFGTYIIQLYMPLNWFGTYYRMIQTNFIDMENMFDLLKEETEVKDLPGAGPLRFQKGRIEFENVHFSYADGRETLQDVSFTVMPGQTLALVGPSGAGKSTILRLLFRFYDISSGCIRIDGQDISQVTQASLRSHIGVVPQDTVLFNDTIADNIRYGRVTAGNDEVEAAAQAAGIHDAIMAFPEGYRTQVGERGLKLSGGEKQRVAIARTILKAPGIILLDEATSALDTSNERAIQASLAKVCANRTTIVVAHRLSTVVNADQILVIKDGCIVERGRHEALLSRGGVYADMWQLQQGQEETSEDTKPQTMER
PG9 Ab binder – PG9 antibody binding by small molecule; AID 624416; inhibition, % at 6.7 µM; 360,000 compounds, 0.43% hits; TR-FRET gp120-PG9 antibody binding; in the data active means inhibition above about 8.5%
Exocytosis inh – lytic granule exocytosis inhibition | TALL-104 LAMP-1 surface exposure, flow cytometry; cells stimulated with thapsigargin and PMA | inhibition, % at 10 µM | 360,000 compounds, 0.66% hits;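 active means inhibition above about 55%, limit read from the data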
rCAG bind conf – r(CAG) RNA repeat binding, confirmation; shares compounds with rCAG binder-1; TO-PRO-1 dye displacement fluorescence; inhibition, % at 3 µM; 4,300 compounds, 70% hits; AID 652065;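 active means inhibition above a per-plate cutoff, the mean inhibition of sample wells plus 3 SD, cut at about 35% in these data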;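 further: loss of TO-PRO-1 fluorescence as compound displaces dye from 1x1 AA loop RNA; 0% = DMSO only wells and 100% = 100 µM mitoxantrone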
dCAG dye counter – DNA CAG dye complex inhibition counter-screen | shares compounds with rCAG binder-1 | AID 652068 | inhibition, % at 3 µM | 4,300 compounds, 94% hits | d(CAG) DNA oligo TO-PRO-1 dye displacement, fluorescence;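 active means inhibition above its plate's cutoff, the mean test-well inhibition plus 3 SD, cut at about 4.8% in these data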;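 further: 0% = DNA dye mix with DMSO and 100% = 100 µM mitoxantrone; hits displace the dye from DNA and so lower well fluorescence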
dCAG dye DR – counter-screen for rCAG binders: inhibitors of DNA CAG TO-PRO-1 complex; shares compounds with rCAG binder-1; DNA CAG/GTC duplex TO-PRO-1 dye displacement fluorescence; 250 compounds, 20% hits; IC50, µM; in the data active means IC50 below about 10 µM
dCAG TOPRO ctr – DNA CAG dye complex inhibition, late stage dose response; d(CAG) DNA duplex TO-PRO-1 dye displacement, fluorescence; 30 compounds, 80% hits; shares compounds with rCAG binder-1; IC50, µM
rCAG binder-2 – molecules binding r(CAG) RNA repeats, late stage dose response | 30 compounds, 100% hits | AID 720651 | shares compounds with rCAG binder-1 | r(CAG) RNA TO-PRO-1 dye displacement, fluorescence | IC50, µM
An asterisk follows results filed as active; i = inactive; . = no result shown. Unless noted, how the calls were made is not given here.

SMILES	rCAG binder-1	ABCB6 inh MLPCN	PG9 Ab binder	Exocytosis inh	rCAG bind conf	dCAG dye counter	others
Cc1cc(/C=C2\C(=N)N3N=C(c4ccco4)SC3=NC2=O)c(C)n1Cc1ccccc1	59.1*	96.0	-2.0	1.4	68.7*	30.2*	dCAG dye DR=i
Clc1cccc(-c2nc3ccc(Br)cn3c2Cc2ccccc2)c1	49.5*	103.0	0.8	-4.8	13.4	4.3
Cc1c(CCC(=O)NCCC(=O)O)c(=O)oc2c(C)c3oc4c(c3cc12)CCCC4	41.9*	99.0	2.6	-11.2	38.2*	10.3*
O=C(CSc1nnc(-c2ccccc2)n1-c1ccccc1)NN=C/C=C\c1ccccc1[N+](=O)[O-]	4.6	.	.	.	.	.
c1ccc(Cn2ccnc2C2OCCO2)cc1	-0.1	101.0	-0.5	1.6	.	.
CN(C)C(=O)c1cc(Cl)ccc1Sc1cc(Cl)ccc1Cl	-7.8	100.0	1.7	3.5	.	.
Cc1cc(-c2csc(NC(=O)c3cc4ccccc4o3)n2)c(C)n1C	44.2*	105.0	-1.3	-1.8	52.2*	25.4*
COc1ccc(-c2cc(C(=O)NNC(=S)NC(=O)c3c(-c4ccccc4)noc3C)[nH]n2)cc1	70.1*	96.0	-0.1	-4.2	74.7*	32.6*	dCAG dye DR=i;dCAG TOPRO ctr=i;rCAG binder-2=0.989*
O=C(O)CCCCCn1c(O)c(C=C2N=c3ccccc3=N2)sc1=S	83.5*	99.0	-0.1	3.6	64.6*	29.0*	dCAG dye DR=i;dCAG TOPRO ctr=2.41*;rCAG binder-2=0.981*
S=c1[nH]nc(-c2cccs2)n1/N=C/c1c(Cl)cccc1Cl	49.9*	94.0	1.0	2.5	43.8*	10.3*
Cc1ccc(C)c(N2C(=N)S/C(=C\c3ccc(-c4ccccc4C(=O)O)o3)C2=O)c1	45.1*	95.0	-0.6	1.5	39.2*	10.2*
COc1cccc(C(=O)/C=C/Nc2ccc(S(=O)(=O)Nc3cccc(C(C)=O)c3)cc2)c1	19.6	95.0	-1.4	6.7	.	.
N#CC1=C(S)N(c2ccccc2)C(c2ccco2)NC1=O (stereo unspecified)	2.8	96.0	2.6	-5.6	.	.
O=C1NN(c2cccc(Br)c2)C(=O)/C1=C\c1ccc(O)cc1	72.0*	98.0	-5.5	1.6	26.8	11.5*
C=C1c2cccc(O)c2C(=O)C2C(=O)[C@]3(O)C(=O)C(C(N)=O)C(=O)[C@@H](N(C)C)[C@@H]3[C@@H](O)[C@H]12 (stereo partly specified)	84.9*	93.0	-0.1	-5.2	28.0	10.4*
Cc1cc(Cl)ccc1OC(C)C(=O)Nc1ccc(S(=O)(=O)Nc2cnc3ccccc3n2)cc1 (stereo unspecified)	80.0*	92.0	-1.0	14.3	89.5*	57.3*
O=C(O)c1ccc(NC(=O)C(c2ccccc2)c2ccccc2)cc1	6.5	104.0	-1.4	-0.7	.	.
CC(C)Nc1nc(NC(C)C)nc(SCC(N)=O)n1	-7.6	100.0	1.3	5.4	.	.
O=C(Nc1nc2c(Cl)cccc2s1)c1ccc([N+](=O)[O-])o1	-1.5	96.0	-1.8	-1.7	.	.
O=C(CCN1C(=O)/C(=C\C=C\c2ccccc2)SC1=S)Nc1cccc(C(=O)O)c1	86.0*	96.0	-1.8	-5.8	84.0*	54.1*
CCOC(=O)C1CCCN(C/C(O)=C(\C#N)c2nc(-c3ccc(Cl)cc3)cs2)C1 (stereo unspecified)	35.1*	99.0	0.5	2.6	57.8*	17.1*
Cc1ccc(OCCCC(=O)Nc2ccc(S(=O)(=O)Nc3cc(C)on3)cc2)cc1	48.9*	97.0	0.6	-0.2	36.2*	11.8*
Cc1c(CCC(=O)N[C@@H](C)C(=O)O)c(=O)oc2cc3occ(-c4ccccc4)c3cc12	35.6*	104.0	-1.5	-5.7	45.0*	9.8*
Cc1ccccc1CNS(=O)(=O)c1c(C)[nH]c(C)c1C(=O)N1CCCCC1	-1.8	98.0	0.2	-13.5	.	.
CC(C)(C)Sc1ccc([N+](=O)[O-])cc1C(=O)Nc1ccncc1	1.4	97.0	-1.3	-3.9	.	.
SMILES	rCAG binder-1	ABCB6 inh MLPCN	PG9 Ab binder	Exocytosis inh	rCAG bind conf	dCAG dye counter	others
COc1ccc(CNC(=O)NC2CCCCC2)cc1	-2.1	103.0	0.3	-0.7	.	.
O=S(=O)(Nc1ccc(-c2nc3cccnc3s2)cc1)c1cccs1	8.3	95.0	0.3	-0.5	.	.
Cc1ccc(S(=O)(=O)Nc2ccc(Br)cc2C(NCC(=O)O)c2ccccc2)cc1 (stereo unspecified)	72.7*	99.0	-0.6	-5.7	74.5*	26.0*	dCAG dye DR=i
CCOc1cc(/C=C2/C(=O)NN(c3cccc(Cl)c3)C2=O)ccc1O	46.5*	95.0	-5.8	-15.5	22.6	7.5*
CCOc1ccc(-c2cc(C(=O)NCc3cc(OC)cc(OC)c3)[nH]n2)c(C)c1	3.5	95.0	1.1	2.5	.	.
O=C(Nc1c(C(=O)O)[nH]c2ccc(F)cc12)c1cccc(C(F)(F)F)c1	63.0*	90.0	2.4	0.8	38.8*	8.8*
Cc1ccc(C(=O)N2N=C(CC(C)C)CC2(O)C(F)(F)F)o1 (stereo unspecified)	-6.7	97.0	-1.8	0.1	.	.
NC(=S)Nc1ccc(Cl)c(Cl)c1	-2.5	97.0	0.0	19.2	.	.
Cc1cccc(C)c1OCc1cc(C(=O)N2CCC(c3ccncc3)CC2)no1	-4.3	98.0	1.5	12.8	.	.
CCc1nnc(NC(=O)CSc2nc3[nH]c(=O)cc(O)c3s2)s1	22.8	102.0	-0.7	-1.4	.	.
Cc1ccc(C(=O)O)cc1-c1ccc(/C=C2/NC(=O)N(c3ccccc3)C2=O)o1	61.6*	100.0	-4.0	-0.4	60.0*	22.0*
O=C(O)CCCn1c(O)c(C=C2N=c3ccccc3=N2)sc1=S	45.0*	97.0	-5.1	5.0	28.9	6.7*
Cc1ccc(SCc2cc(=O)c3c(=O)n(-c4ccccc4)[nH]c3[nH]2)cc1	62.4*	106.0	-5.4	2.1	43.3*	17.1*
COC(=O)[C@]12C[C@H](CC(=O)NCc3cccc(C(F)(F)F)c3)C(=O)N(Cc3cccc4ccccc34)C1=C[C@H](C(C)(C)C)O[C@@H]2C	2.1	.	.	.	.	.
C=CCN(CC=C)Cc1c(C)[nH]c2c(C)c(C)ccc2c1=O	6.2	114.0	0.3	-0.1	.	.
COC(=O)[C@@]1(Sc2ccccc2)CC(=O)N[C@@H]1c1ccccc1	2.6	99.0	-0.1	8.1	.	.
Cc1cc(NS(=O)(=O)c2ccc(NC(=O)c3oc4ccccc4c3C)cc2)no1	40.7*	106.0	0.7	-4.7	41.0*	11.2*
COc1ccc(CN(C(=O)CSc2nnc(-c3ccccc3C)o2)c2ccc(F)cc2)cc1	-1.5	89.0	-2.4	0.0	.	.
N#C/C(=C\c1ccc(C(=O)O)cc1)c1nc2sc3c(c2c(=O)[nH]1)CCCC3	45.3*	109.0	0.4	-0.5	54.9*	21.6*
